# From PubChem BioAssay AID1347414 (National Center for Advancing Translational Sciences (NCATS), 2020)
# Inconclusive results are not listed. Calls of active or inactive are those of the source. Calls follow the shape of the dose curve; as a rule, active = well fitted inhibition curve with a large enough effect; inconclusive = small, poorly fitted or top-dose-only effect; inactive = no such curve, though single readings can be large or run the other way.
# Assay: qHTS to identify inhibitors of the type 1 interferon - major histocompatibility complex class I in skeletal muscle: Secondary screen by immunofluorescence; also: nearly all actives have a fitted effect of over 70% in size;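 as to activity change, negative = inhibition: digitonin at 100 µM served as the cytotoxic control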
# Settings: C25cl48 myoblasts, IFN-b induced HLA-ABC immunofluorescence, 24 h, Viability; series mostly up to 49.8 µM; activity change, negative = inhibition: at the top concentration
# Procedure, shortened: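 HLA-ABC immunofluorescence, with nuclear and cell-body stains, was quantified by laser scanning cytometry. Read-out followed 24 h of IFN-beta (4.0 ng/ml) stimulation of C25cl48 human myoblasts with compounds titrated 1:3 over 11 points from 50 uM, with ruxolitinib as inhibitor control.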
# % is scaled to controls: 0 for no effect and ±100 for the full control effect; potency is read from the fitted curve at half-maximal effect.
Structure (SMILES),"activity change, negative = inhibition",Potency
CCS(=O)(=O)N1CC(CC#N)(n2cc(-c3ncnc4[nH]ccc34)cn2)C1,-2.18% (inactive),
Fc1ccc(CNc2ncnc3ccc(F)cc23)cc1,8.45% (inactive),
Cc1ncc(-c2ccnc(Nc3ccc(S(C)(=O)=O)cc3)n2)n1C(C)C,0.722% (inactive),
CS[C@H]1SC[C@@H]2C(=O)N(C)[C@H](C(C)C)C(=O)OC[C@H](NC(=O)c3cnc4ccccc4n3)C(=O)N[C@H](C)C(=O)N(C)[C@H]1C(=O)N(C)[C@H](C(C)C)C(=O)OC[C@H](NC(=O)c1cnc3ccccc3n1)C(=O)N[C@H](C)C(=O)N2C,-4.37% (inactive),
COc1cc2c(cc1-c1c(C)noc1C)ncc1[nH]c(=O)n([C@H](C)c3ccccn3)c12,10.5% (inactive),
CC1(COc2ccc3c(c2)ncn3-c2ccc3cccc(N4CCC(N)CC4)c3n2)COC1,,7.26 µM (active)
O=c1[nH]c2cc(Cl)ccc2c(O)c1-c1ccc(Oc2ccccc2)cc1,2.3% (inactive),
Cc1ccc(NC(=O)NCc2ccc3c(c2)CN(C2CCC(=O)NC2=O)C3=O)cc1Cl (stereo not drawn),9.81% (inactive),
CO[C@@H]1[C@@H](O)[C@H](O)[C@@H](n2c3c(Cl)cccc3c3c4c(c5c6cccc(Cl)c6[nH]c5c32)C(=O)NC4=O)O[C@H]1CO,6.14% (inactive),
CC(C)[C@H](C(=O)Nc1ccc(C(=O)NO)cc1)c1ccccc1,-1.44% (inactive),
O=C(Nc1nc2cccc(-c3ccc(CN4CCS(=O)(=O)CC4)cc3)n2n1)C1CC1,-6.56% (inactive),
CC[C@@]1(O)C(=O)OCc2c1cc1n(c2=O)Cc2c-1nc1ccccc1c2/C=N/OC(C)(C)C,-26% (inactive),
COc1cccc2nc(-c3cccs3)nc(NN3C(=O)C=C(C)C3=O)c12,,16.2 µM (active)
